High-throughput results: PubChem, National Center for Advancing Translational Sciences (NCATS)
D2 PAM-1: potentiates the human D2 dopamine receptor allosterically; actives 0.23% (n = 360,000); DiscoveRx D2 beta-arrestin cells, luminescence, 90 min; 100% = 57 uM dopamine signal; P14416; potentiation, % (no concentration beside the values); AID 624464; in the data active = potentiation above about 50%; inconclusive = mostly about 30% to 49%
Target sequence (P14416 whole entry, looked up): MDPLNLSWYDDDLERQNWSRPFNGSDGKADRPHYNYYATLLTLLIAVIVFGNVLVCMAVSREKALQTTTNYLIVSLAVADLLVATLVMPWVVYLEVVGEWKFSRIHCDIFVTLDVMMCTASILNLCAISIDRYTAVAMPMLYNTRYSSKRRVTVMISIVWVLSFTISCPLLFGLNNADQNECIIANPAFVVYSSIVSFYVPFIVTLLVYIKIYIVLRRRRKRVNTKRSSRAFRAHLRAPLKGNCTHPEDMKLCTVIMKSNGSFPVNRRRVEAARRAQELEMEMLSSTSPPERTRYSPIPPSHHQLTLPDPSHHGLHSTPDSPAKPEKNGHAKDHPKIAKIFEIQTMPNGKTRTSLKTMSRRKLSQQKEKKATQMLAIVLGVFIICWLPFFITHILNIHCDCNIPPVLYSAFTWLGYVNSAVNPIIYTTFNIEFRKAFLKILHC
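D2 cells co-treated with compound plus 50 nM dopamine (EC20) for 90 min at 37 deg C to detect potentiation. Beta-arrestin recruitment was read as enzyme-fragment luminescence after 1 h at ambient temperature. Full response was set by 57 uM dopamine.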
D2 ag-1: human D2 receptor agonism in beta-arrestin assay | P14416 | activation, % (test concentration not listed) | DiscoveRx PathHunter D2 beta-arrestin, luminescence, 90 min; 100% = 57 uM dopamine signal | actives 0.084% (n = 360,000); in the data active = activation above about 40%; inconclusive = between about 15% and that limit
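DiscoveRx PathHunter D2 beta-arrestin cells (2,100/well) attached overnight, then compound-stimulated 90 min at 37 C in HBSS/10 mM HEPES/0.1% Tween-20 buffer; beta-galactosidase complementation read by luminescence after 1 h at ambient temperature. Dopamine 57 uM final (EC100) as control.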
D2 antagonist: antagonists of human D2 dopamine receptor | HEK293 TREx D2 cells, calcium flux, dopamine EC80 | inhibition, % at 10 µM | actives 2% (n = 340,000); in the data active = inhibition above about 30%; inactive = below that, where a call was filed
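In this primary screen, negative modulation is detected by tracking calcium flux after an EC80 dopamine challenge in inducible HEK293 T-REx D2 cells preexposed to test compound for 180 s.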
D2 ag-2: activates the human D2 dopamine receptor | P14416 | activation, % at 2 µM | actives 0.53% (n = 340,000) | HEK293 T-REx D2 cells, calcium flux agonist mode;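 active = activation over 3 SD above normal in the single-dose calcium agonist read, cut at about 30% in these data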
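In this primary screen, compounds producing a positive calcium signal within 180 s of addition to tetracycline-induced, force-coupled HEK293 Trex D2 cells are flagged; cells are dye-loaded with a no-wash calcium kit beforehand.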
D2 PAM-2: D2 dopamine receptor (human) potentiation; actives 0.34% (n = 340,000); potentiation, % at 10 µM; HEK293 T-REx D2, calcium flux, EC20 dopamine potentiation;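 active = potentiation over 3 SD above the plate norm, cut at about 30% in these data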
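Potentiation of an EC20 dopamine calcium response is measured in a force-coupled, tetracycline-inducible Hek293 Trex D2 line. Compound-only kinetic reads over 180 s flag agonists before dopamine addition.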
Large screens that a line does not name were inactive. A selection: hits, their analogues and other compounds. The true share with any hit is near 2.4%.

CC1(C)CC(=O)c2cc(-c3nc(-c4ccccc4)cs3)c(=O)[nH]c2C1	none (no result: D2 PAM-1, D2 ag-1, D2 antagonist)
CCN(CC)S(=O)(=O)c1ccc2c(c1)N(CC(=O)Nc1ccc(OC)cc1)C(=O)CS2	none (no result: D2 PAM-1, D2 ag-1, D2 antagonist)
CCOc1ccc(OCC)c(NC(=O)CN(C)S(=O)(=O)c2ccc3[nH]c(=O)oc3c2)c1	none (no result: D2 PAM-1, D2 ag-1, D2 antagonist)
Cc1sc2ncnc(N3CCN(CCOc4ccc(Cl)cc4)CC3)c2c1C	D2 antagonist 35.5
Nc1nc(NCc2ccco2)nc(N2CCCC2)c1[N+](=O)[O-]	none
COc1ccc(Cl)cc1NC(=O)CSc1nnc(COc2ccccc2)n1C	D2 antagonist 42.8
CCCN(CCC)c1ccc(/C=C/c2ccc3cc(OCC)ccc3n2)cc1	D2 ag-2 38
Cn1nc(C(F)(F)F)c2cc(C(=O)Nc3ccc(F)cc3F)sc21	none
CCOC(=O)c1c(-c2ccc(OC)cc2)csc1NC(=O)CNCc1ccco1	none
CCOc1ccccc1NC(=O)c1nc(SC(C)C)ncc1Cl	none (no result: D2 PAM-1, D2 ag-1, D2 antagonist)
Cc1ccccc1NC(=S)NC1CCN(Cc2ccccc2)CC1	D2 antagonist 78.4
O=C(Nc1ccnn1C1CCN(CCCc2ccccc2)CC1)c1cccc(F)c1	D2 ag-2 34
CC(C)Oc1ccc(CNC(=O)Nc2ccc3c(c2)N(C)C(=O)c2ccccc2S3)cc1	none (no result: D2 PAM-1, D2 ag-1, D2 antagonist)
Nc1cc(OCC(F)(F)F)cc([N+](=O)[O-])c1	none
CCOC(=O)c1cccc(NC(=O)c2ccc3snnc3c2)c1	none (no result: D2 PAM-1, D2 ag-1, D2 antagonist, D2 ag-2)
N/C(Cc1ccccc1)=N\OC(=O)c1cccc2ccccc12	D2 PAM-1 inconclusive, D2 ag-2 37.0
Cc1ccc(/C=C/c2onc(C)c2S(=O)(=O)N2CCC(C(=O)NCc3ccc(N(C)C)cc3)CC2)cc1	none (no result: D2 PAM-1, D2 ag-1, D2 antagonist, D2 ag-2)
c1cc2c3c(cccc3c1)NC1(CCC3(CC1)Nc1cccc4cccc(c14)N3)N2	D2 PAM-1 70.6
CNc1nc(CC(C)=O)ns1	none
CN(CC(=O)Nc1cccc(F)c1)S(=O)(=O)c1ccc2c(c1)n(C)c(=O)c(=O)n2C	none (no result: D2 PAM-1, D2 ag-1, D2 antagonist, D2 ag-2)
Cc1ccc(S(=O)(=O)N(C)C)cc1NC(=O)CCCNC(=O)c1ccc(Cl)cc1	D2 antagonist 41
O=C(CSCc1ccccc1Cl)NN=C1CCCCCC1	D2 antagonist 38.4
CCOC(=O)N1CCC(NC(=O)Cc2ccccc2)CC1	none
Cc1cc(C)c(C)c(OCc2nc(-c3cccnc3)no2)c1	D2 PAM-2 33
O=C(Nc1ccc(F)cc1F)c1cc2ccc3cccnc3c2[nH]1	none (no result: D2 PAM-1, D2 ag-1, D2 antagonist)
COc1ccc(OC)c(S(=O)(=O)N2CCN(CC(O)COc3ccc(C#N)cc3)CC2)c1 (stereo unspecified)	none
CCc1ccc(NC(=O)C2CCN(S(=O)(=O)c3cccc(-c4noc(C)n4)c3)CC2)cc1	none (no result: D2 PAM-1, D2 ag-1, D2 antagonist, D2 PAM-2)
COc1ccc(OC)c(NC(=O)CN2C(=O)CSc3ccc(S(=O)(=O)N4CCCC4)cc32)c1	D2 PAM-2 33.1
CCN(CC)CCCOC(=O)C(c1ccccc1)c1ccccc1	D2 antagonist 50
O=C(O)CN1C(c2ccccc2O)Nc2ccc(Br)cc2C1c1ccccc1 (stereo unspecified)	none
CCOC(=O)c1sc(C)c2c(=O)n(Cc3ccc(Cl)cc3)c(C)nc12	D2 antagonist 37.7
CC(C)(C)c1nc2c(C#N)c(-c3ccc(Cl)cc3)ccn2n1	D2 PAM-1 68, D2 ag-1 inconclusive
COc1ccc(CC2(CO)CCN(C(C)COc3ccccc3)CC2)cc1 (stereo unspecified)	D2 ag-1 49 (no result: D2 antagonist, D2 ag-2, D2 PAM-2)
CCCC(C(=O)O)N1C(=O)/C(=C2\C(=O)N(C)c3ccccc32)SC1=S (stereo unspecified)	D2 PAM-1 61
CCSc1c(-c2ccccc2)nc2c(C)cccc2c1C(=O)O	D2 ag-2 33.8
O=C(NNC(=O)c1ccncc1)Nc1cccc(C(F)(F)F)c1	none
CCn1c(CC(=O)Nc2ccccc2F)nnc1SCC(=O)NC1CCCCC1	none
CCOC(=O)c1cc2c(c(CSc3nc4ccccc4c(=O)n3Cc3ccco3)c1)OCOC2	D2 antagonist 31
Cc1ccc(S(=O)(=O)N(C)C)cc1NC(=O)CSc1ncc(C(F)(F)F)cc1Cl	D2 antagonist 37
OCCN1CCN(Cc2cc(Cl)c3cccnc3c2O)CC1	none
O=C(O)c1ccccc1S(=O)(=O)Cc1ccccc1	D2 antagonist 36
O=C(NCCCN1CCC(Cc2ccccc2)CC1)c1ccc2nc(N3CCOCC3)sc2c1	D2 antagonist 48
CCOc1ccc(CC(=O)OCN2C(=O)c3ccccc3C2=O)cc1	D2 PAM-2 30.3
